We go through 24 compounds from the supplement of paper PMC9177965.

Values joined by “and” are separate entries in the source; they are usually repeats but may differ in a detail not shown here. Identical values can stand only once.

In this experiment the test system is HT29 sg-Ctrl (RNF43 wildtype). Put plainly: cell viability activity relative to DMSO (negative = inhibition); higher = more viable cells (less growth inhibition). The conditions noted are these: 5 µM; 96 h. Here is the method: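 Broad Repurposing Library primary screen at a single dose of 5 uM. HT29 sg-Ctrl and HT29 RNF43 G659fs CRISPR-edited isogenic cells were seeded at 2500 cells/well in 384-well plates in duplicate and treated for 96 h. Viability was read by CellTiter-Glo and reported as % activity relative to DMSO, with MG132 as the positive control (negative = growth inhibition).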
For `Cc1ccc(-n2nc(C(C)(C)C)cc2NC(=O)NCc2cc(F)ccc2Oc2ccc3c(cnn3CCO)c2)cc1`, the cell viability activity was -42.9%.

In the case of `COC(=O)c1ccccc1-c1c2ccc(=N)cc-2oc2cc(N)ccc12`, the cell viability activity is -37.4%.

In the case of `CCCCC/N=c1\ccn(Cc2ccccc2)c2ccccc12`, the cell viability activity was -45.4%.

On to `O=c1[nH]c(=O)n([C@H]2C[C@H](O)[C@@H](CO)O2)cc1F`, for which the cell viability activity is -54.2% and -63.2%.

Consider `Cc1nc(-c2cn3c(n2)-c2ccc(-c4cnn(C(C)(C)C(N)=O)c4)cc2OCC3)n(C(C)C)n1`, for which the cell viability activity was -48.5%.

With `O=C(Nc1ccccc1-c1cn2c(CN3CCNCC3)csc2n1)c1cnc2ccccc2n1`, the cell viability activity was -81.8%.

`CN(C)C(=S)SC(=S)N(C)C`: the cell viability activity is -29.9%.

As for `COc1c/c(=C2\C=c3ccccc3=N2)[nH]/c1=C\c1[nH]c(C)cc1C`, the cell viability activity was -88.7%.

`CC(C)/N=c1\cc2n(-c3ccc(Cl)cc3)c3ccccc3nc-2cc1Nc1ccc(Cl)cc1`: the cell viability activity was -75.7%.

As for `CC(C)C[C@H](NC(=O)[C@H](Cc1ccccc1)NC(=O)c1cnccn1)B(O)O`, the cell viability activity is -94.6%.

In the case of `COc1ccc(NC(=O)c2ccc(-c3ccc(-c4noc(C)n4)cc3C)cc2)cc1N1CCN(C)CC1`, the cell viability activity was -57.8%.

Regarding `CCN(CC)CCCCNc1ncc2cc(-c3c(Cl)cccc3Cl)c(NC(=O)NC(C)(C)C)nc2n1`, the cell viability activity was -33%.

For the compound `COC(=O)Nc1nc2cc(C(=O)c3ccc(F)cc3)ccc2[nH]1`, the cell viability activity is -51.2%.

Consider `CS(=O)(=O)N1CCN(Cc2cc3nc(-c4cccc5[nH]ncc45)nc(N4CCOCC4)c3s2)CC1`, for which the cell viability activity was -51.8%.

For the compound `C/C(=C\c1csc(C)n1)[C@@H]1C[C@@H]2O[C@]2(C)CCC[C@H](C)[C@H](O)[C@@H](C)C(=O)C(C)(C)[C@@H](O)CC(=O)N1`, the cell viability activity was -38.1%.

Turning to `CC(=O)NCC(=O)N1[C@@H]2CC[C@H]1c1ccc(Nc3ncc(C(F)(F)F)c(NC4CCC4)n3)cc12`, the cell viability activity is -44.1%.

Take `CCCCCCCC(=O)N[C@H](CN1CCCC1)[C@H](O)c1ccc2c(c1)OCCO2`: the cell viability activity is -40.4%.

Take `Cc1cc(Nc2ncc(Cl)c(Nc3ccccc3S(=O)(=O)C(C)C)n2)c(OC(C)C)cc1C1CCNCC1`: the cell viability activity was -95%.

Regarding `Clc1ccc(NN=C(c2ccccc2)c2ccccn2)nc1`, the cell viability activity was -65.6%.

As for `COc1ccccc1S(=O)(=O)Nc1ccc2c(c1)CN(C)C(=O)N2`, the cell viability activity was -63.5%.

In the case of `Cc1ncc(NC(=O)c2ccc(CN3CCN(C)CC3)c(C(F)(F)F)c2)cc1Nc1nccc(-c2cccnc2)n1`, the cell viability activity is -49%.

In the case of `Cc1nc(Nc2ncc(C(=O)Nc3c(C)cccc3Cl)s2)cc(N2CCN(CCO)CC2)n1`, the cell viability activity was -60.3%.

With `CO[C@@H](C)Cn1c(=O)n(C)c2cnc3ccc(-c4cncc(C(C)(C)O)c4)cc3c21`, the cell viability activity is -78.6%.

As for `COc1cccc2cc(-c3nc([C@H]4CC[C@H](C(=O)O)CC4)n4ncnc(N)c34)[nH]c12`, the cell viability activity was -27.5%.
